Measured values taken from PubChem BioAssay (NCI).
The panel holds about 79,000 compounds, 15% with a hit somewhere; the sample as a whole holds those more often. Unmarked numbers belong to inactive results. Calls of active or inactive are those of the source. Rule as the data show it: active = growth inhibition above about 70%; inactive = the rest. Where a SMILES comes first, the peptide text is derived from it. The star is where a group is joined. Boc = CC(C)(C)OC(=O)*

Experiments:
[1] = NCI Yeast Anticancer Drug Screen. Data for the rad50 strain (AID 155);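 also: 0% = growth of vehicle-only cultures of the same strain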; conditions: S. cerevisiae rad50 strain growth inhibition; at 50.0 µM; stronger effect = higher value
How it was run: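 Compounds were tested on a yeast strain with an engineered DNA damage repair alteration; the reported value is growth inhibition normalised to vehicle treatment.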

[2] = NCI Yeast Anticancer Drug Screen. Data for the mec2-1 strain (AID 157); conditions: S. cerevisiae mec2-1 strain, at 50.0 µM, stronger effect = higher value
How it was run: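 Test agents were screened against the mec2-1 yeast strain, with defined DNA repair or cell cycle alteration. Growth was scored as inhibition against vehicle-only controls.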

[3] = NCI Yeast Anticancer Drug Screen. Data for the sgs1 mgt1 strain (AID 161);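 also: 0% = growth of cultures given vehicle only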; conditions: S. cerevisiae sgs1 mgt1 strain, at 50.0 µM, stronger effect = higher value
How it was run: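 Genetically altered yeast, compound exposure, growth inhibition relative to vehicle.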

[4] = NCI Yeast Anticancer Drug Screen. Data for the cln2 rad14 strain (AID 165);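 also: 0% = growth equal to vehicle treated cultures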; conditions: S. cerevisiae cln2 rad14 strain, at 50.0 µM, stronger effect = higher value
How it was run: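 Growth of compound-exposed yeast (cln2 rad14 genotype) measured and expressed as inhibition relative to vehicle.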

[5] = NCI Yeast Anticancer Drug Screen. Data for the bub3 strain (AID 167); conditions: S. cerevisiae bub3 mutant strain, at 50.0 µM, stronger effect = higher value
How it was run: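 Growth of a checkpoint-deficient yeast mutant is measured after compound exposure. Values represent inhibition relative to vehicle.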

[6] = NCI Yeast Anticancer Drug Screen. Data for the mlh1 rad18 strain (AID 175); conditions: S. cerevisiae mlh1 rad18 strain growth inhibition; at 50.0 µM; stronger effect = higher value
How it was run: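 In this whole-cell yeast screen, a strain with altered DNA damage repair is challenged with compound, and its growth is measured against matched vehicle-treated controls.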

Row | SMILES | growth inhibition [1] | growth inhibition [2] | growth inhibition [3] | growth inhibition [4] | growth inhibition [5] | growth inhibition [6]
1 | COc1ccc2nc3cc(Cl)ccc3c(NCCCNCCCNc3c4ccc(Cl)cc4nc4ccc(OC)cc34)c2c1 | -10.3% | -16.5% | -9.1% | 3.5% | -6% | -23.1%
2 | Cc1c([N+](=O)[O-])cc2c(c1[N+](=O)[O-])C(C(C)C)CCC2(C)C (stereo not given) | -1.5% | -25.2% | 9.65% | 29.2% | -40.4% | -5%
3 | Clc1ccc(/C=C2/c3ccccc3-c3nc4ccccc4cc32)cc1 | -1.1% | 24% | 23.8% | -24.9% | -9.4% | 6.85%
4 | CCOc1ccccc1N(CCN(C)C)C(=O)C(c1ccccc1)c1ccccc1 | 20.9% | -18.7% | 1.05% | -7.7% | 25.6% | 31.8%
5 | NC(CO)C(=O)NCC(=O)O (stereo not given) | -29.5% | 5.75% | -30.2% | -79.5% | -18.2% | -23.9%
6 | COc1cc(N=C2C=CC(=O)C=C2)c2ncccc2c1 | 2.95% | 1.05% | 4.1% | -33.1% | -0.7% | 3.75%
7 | CCOC(=O)C(CC(C)C)NC(=O)C(Cc1ccccc1)NC(=O)CNC(=O)OC(C)(C)C (stereo not drawn) (Boc-Gly-Phe-Leu-OEt; configuration not given here) | 7.65% | 7.35% | 9.45% | -11.7% | 7.2% | 18.2%
8 | CC1(C)C(N)C(C)(C)C1N (stereo not given) | -0.05% | -14.5% | -0.3% | 11.8% | 17.1% | 2.3%
9 | CN(C)c1nc(=S)c2cn[nH]c2[nH]1 | 0.1% | 0% | -3.7% | -21.8% | 6% | -1.2%
10 | [O-]/[N+]1=[N+](\[O-])c2ccccc2CCCc2ccccc21 | -7.35% | -7.3% | -2.6% | -34.1% | -12.8% | -7.1%
11 | CCOC(=O)CNC(=O)C(=[N+]=[N-])C(=O)COc1ccc(Cl)cc1Cl | 3.4% | -9% | 18.1% | -18.3% | 19.4% | -5.05%
12 | COc1cc2cc(c1Cl)NC(=O)/C=C/[C@]1(C)O[C@H]1[C@H](C)[C@@H]1C[C@@](O)(NC(=O)O1)[C@H](OC)C=C/C=C(\C)C2 | 20.2% | 4.55% | 12.1% | 22.1% | 20.5% | 21.4%
13 | CC1(C)COC(c2ccc(Cl)cc2)OC1 | 16.6% | 14.6% | 4.3% | -12.5% | 19.5% | 26.1%
14 | NC(=O)c1cn(C2OC(CO)C(O)C2O)c2nc(N)nc(N)c2c1=O (stereo not given) | 19% | 19.4% | 14.3% | 3.9% | 23.1% | 45.1%
15 | CCCNC(C)C(C)O (stereo not given) | -5.9% | -16.4% | -24.1% | -16.3% | -4.75% | -10.9%
16 | O=S(=O)(O)c1cccc2c(O)cccc12 | -7.9% | -2.9% | 5.65% | 34.9% | 5.35% | -32%
17 | CCN(CC)c1ccc2cc(C(=O)NC(=O)Oc3ccccc3)c(=O)oc2c1 | 25.1% | -5.5% | -6.05% | 25.1% | -3.2% | 9.35%
18 | NC(=O)Cc1cc2c(cc1CO)OCO2 | 3.85% | 1.8% | 2.45% | 7.9% | -13.3% | 5.55%
19 | CCOC1CCCC(OCC)O1 (stereo not given) | -44.4% | -48.5% | -19.9% | 12% | -37.6% | -27.9%
20 | CCCCCCCCCCCCC(N)C(=O)O (stereo not given) | 3.55% | -9.15% | 28% | -15.8% | 6.7% | -1.3%

Row | SMILES | growth inhibition [1] | growth inhibition [2] | growth inhibition [3] | growth inhibition [4] | growth inhibition [5] | growth inhibition [6]
21 | O=C(Nc1cccc(Cl)c1Cl)c1cc(/C=C/c2ccc([N+](=O)[O-])cc2)on1 | -21.2% | 1.15% | -12.8% | 9.1% | -8.25% | -3.85%
22 | CCC1OC(=O)C(C)C(OC2CC(C)(O)C(O)C(C)O2)C(C)C(O)C(C)(O)CC(C)C(=O)C(C)C(O)C1C (stereo not given) | -14.4% | -22.6% | 0.5% | -5.4% | -21.2% | -5.15%
23 | CCOC(=O)C1=C(N)n2c(s/c(=C/c3ccc(N(C)C)cc3)c2=O)=C(C(=O)OCC)C1c1ccc(N(C)C)cc1 (stereo not given) | -7.3% | -19.1% | -9.1% | -7.2% | 3.4% | -7.3%
24 | CCNc1nnc(N=Nc2ccccc2)s1 | 0.5% | 12.8% | 13.4% | -2% | 7.55% | 3.65%
25 | NC(=O)c1c[nH]c(=O)cc1O | -5.35% | -13.6% | 50.2% | 18.8% | 7.3% | 0%
26 | C=C1C(=O)OC2CC3(CO3)C3C(O)C(O)CC3(C)CC12 (stereo not given) | 2.4% | 2.45% | -14.2% | -13.6% | -42.5% | -70.7%
27 | CC(C)(C)OC(=O)NO | -0.6% | 2.9% | 0% | 1.75% | 5.05% | 4.7%
28 | CC(=O)Nc1c(OC(C)=O)ccc2cc(Br)ccc12 | -0.15% | 20.9% | 12.4% | -15.2% | -0.25% | 8.85%
29 | O=C(c1ccccc1)c1ccc(N2CCOCC2)cc1 | -29.4% | -44.9% | 24.4% | 4.75% | -7.85% | -5.7%
30 | N#Cc1cccc(N2C(=O)C3C4C=CC(C3C2=O)C2C(=O)N(c3cccc(C#N)c3)C(=O)C42)c1 (stereo not given) | -8.5% | -0.65% | -6.25% | 26.6% | -0.35% | -18.4%
31 | NC(N)=Nc1nc2ccc(Cl)cc2[nH]1 | 29.2% | 1% | 22.8% | -4.3% | -11.9% | 11%
32 | NC1=C(O)C(=O)C(c2ccccc2O)O1 (stereo not given) | -34.6% | -32.6% | -19.1% | -21.6% | -18.6% | -10.9%
33 | CC(C)(C)n1c(=O)[nH]c(=O)n1C(C)(C)C | 5.75% | -18.4% | -21.9% | 1.9% | -32.8% | -22.2%
34 | CCOC(=O)CC(C#N)C(C)C(=O)OCC (stereo not given) | 2.3% | 1.3% | 0.4% | 6.5% | 0.9% | -0.35%
35 | O=C1c2cc(Cl)ccc2OCC1Cl (stereo not given) | 37.5% | 22.2% | 14.6% | -25.6% | 18.7% | 7.4%
36 | CC(=O)Nc1ccc(/C=C/C(=O)c2sc(-c3cccnc3)nc2C)cc1 | 33.2% | 11.8% | 3.25% | 17.9% | 17.5% | 29.3%
37 | [NH-]c1ncnc2c1N=C[N+]2=CC=CCO | -1.6% | -17% | -19.7% | -7.6% | -28.4% | -10.7%
38 | COc1cc(C2[C@H]3C(=O)N(c4ccc(Cc5ccc(N6C(=O)[C@@H]7ON(c8ccccc8)C(c8cc(OC)c(OC)c(OC)c8)[C@@H]7C6=O)cc5)cc4)C(=O)[C@H]3ON2c2ccccc2)cc(OC)c1OC (stereo not given in full) | -2.25% | 5.2% | 3.75% | 27.5% | 25.9% | -6.3%
39 | CC(C)[Si]1(C(C)C)OCC2OC(n3c(C(=O)c4ccccc4)cc(=O)[nH]c3=O)CC2O[Si](C(C)C)(C(C)C)O1 (stereo not given) | -2.2% | 5.7% | 17.5% | 24.4% | 17.9% | 6.35%
40 | COC(=O)C1c2ccoc2CC2C1C(O)C(O)C1C(C)(C)CCCC21C (stereo not given) | 57.5% | 88.6% (active) | 77.8% (active) | 72% (active) | 81.6% (active) | 92.5% (active)
